Source: PubChem BioAssay AID748 (Sanford-Burnham Center for Chemical Genomics, 2007)
Screen size: about 96,000 compounds; about 100 (0.1%) were called active.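 The calls were made as follows: active = displacement above 50% at 20 µM plus a fluorescence interference ratio under 1.5; inactive = the rest.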 The entries come from a sample that favours actives as a whole. Measured potencies and affinities stand elsewhere.

Each compound was assayed against Bcl-2-like protein 10 (Homo sapiens) (UniProt Q9HD36) (assay: displacers of TR3 peptide from Bcl-B, primary screen, selectivity assay for Bfl-1 inhibitor project, biochemical, fluorescence polarization, FITC-TR3 peptide (AID 748;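 also: plate controls were wells without compound for no effect and wells lacking Bcl-B protein for full effect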)). Conditions: FP displacement of FITC-TR3 peptide from Bcl-B; at 20 µM; stronger effect = higher value.

SMILES | displacement
COc1ccc(Cn2c(C)ccc2C)cc1 | -31.6% (inactive)
COC(=O)[C@H](Cc1ccccc1)NC(=O)NCc1ccc(S(N)(=O)=O)cc1 | 3% (inactive)
O=C1CC(SC(=NCc2ccc3c(c2)OCO3)Nc2ccccc2)C(=O)N1c1ccccc1 (centres undefined) | 0.5% (inactive)
CN(C)S(=O)(=O)N(CC(=O)Nc1ccc(F)c(F)c1)c1ccccc1 | 18% (inactive)
COc1ccc(Nc2nc(N3CCCC3)c3ccccc3n2)cc1 | 12.9% (inactive)
CC(=O)Nc1ccc(NC(=O)Cn2cc3c(n2)CCCC3)cc1 | -10.4% (inactive)
Nn1c(SCc2ccccc2)nnc1-c1ccco1 | -4.8% (inactive)
CCCC(=O)N1CCc2cc(-c3nc(N)sc3C)ccc21 | 0.7% (inactive)
CCCCCCNc1nc(NCc2ccco2)nc(OCC)n1 | -31.5% (inactive)
CCOC(=O)C1CCN(Cc2nc3ccccc3c(=O)n2-c2ccc(F)cc2)CC1 | -6.2% (inactive)
O=C(COC(=O)CCc1ccccc1)Nc1ncc(Cl)cc1Cl | 24.2% (inactive)
CCCN(CCC)C(=O)Cn1c(=O)n(CCC(=O)NCCc2ccccc2)c(=O)c2ccccc21 | 1.2% (inactive)
CCOC(=O)c1ccc(NC(=O)CSc2nnc(CNC(=O)c3ccccc3F)o2)cc1 | 0% (inactive)
CC1(C)CC(NC(=O)c2coc(=O)c(Br)c2)CC(C)(C)N1 | 6.4% (inactive)
CCOCCCNC(=O)C1CCN(C(=O)N(C)C)CC1 | 3.4% (inactive)
COc1ccc(-c2cc(C(F)(F)F)nc(SCC(=O)N3CCOCC3)n2)cc1OC | -2.2% (inactive)
Brc1ccc(-c2cn3c(n2)CCc2ccc4cccnc4c2-3)cc1 | 1% (inactive)
C=CCn1c(SCC(=O)Nc2ncc(Cc3cc(Cl)ccc3Cl)s2)nnc1-c1ccncc1 | -3.4% (inactive)
Cc1ccc(Cl)cc1N1CCN(C(=O)c2cn(C)c(=O)c3c2c2ccccc2n3C)CC1 | -4.3% (inactive)
Cc1nc(SCC(=O)NCc2ccco2)[nH]c(=O)c1C | -5.3% (inactive)
COC(=O)c1ccc(C2Nc3ccc(/C(C)=N/NC(=O)C(OC)c4ccccc4)cc3C3C=CCC32)cc1 (centres undefined) | 5.4% (inactive)
CC1(C)OC(=O)C2(Cc3ccccc3N3CCCCC32)C(=O)O1 (centres undefined) | 3.5% (inactive)
CC1CN(S(=O)(=O)c2cccc(C(=O)OCc3cc(=O)oc4cc(O)ccc34)c2)CC(C)O1 (centres undefined) | 16.7% (inactive)
NC1=NS(=O)(=O)NC1c1cccc(Cl)c1 (centres undefined) | -0.7% (inactive)
CSc1nc(C)cc(NC(N)=O)n1 | -7.4% (inactive)

SMILES | displacement
O=c1[nH]c(=O)n(C2CCCO2)cc1Br (centres undefined) | -6.3% (inactive)
COc1ccc(N2Cc3cccc(C(=O)N4CCN(C(=O)c5ccco5)CC4)c3C2=O)cc1 | 36.1% (inactive)
COc1cc(C(=O)NC2CC3CCCC(C2)N3CC(=O)Nc2ccccc2)cc(OC)c1OC (centres undefined) | -5.3% (inactive)
Cc1cc(Cl)cc(Cl)c1OCC(=O)NCc1ccco1 | -20.9% (inactive)
Cc1cc(-c2nnc(-c3cc4ccccc4oc3=O)o2)c(C)n1-c1ccccc1 | 2.6% (inactive)
O=C1CC(Cc2ccccc2)C(=O)N1Cc1ccco1 (centres undefined) | 0% (inactive)
CCC1CCCCN1C(=O)COC(=O)c1n[nH]c2ccccc12 (centres undefined) | -6% (inactive)
Cc1ccc2c(Cl)cc(Cl)c(OCC(=O)NC(=O)NCc3ccco3)c2n1 | -8% (inactive)
CCOC(=O)CC(N)c1ccc(OC)cc1 (centres undefined) | 14.7% (inactive)
COc1ccc(OCCCC(=O)NC(C)c2ccccc2)cc1 (centres undefined) | 3.5% (inactive)
Cc1ccc(S(=O)(=O)N2CCOCC2)cc1C(=O)OCC(=O)N1c2ccccc2NC(=O)C1(C)C | 25% (inactive)
COc1ccc(OCC(=O)Nc2cccc3cccnc23)cc1 | -0.2% (inactive)
C/C(N)=C(/C#N)C(=O)COC(=O)CSc1ccc2ccccc2c1 | -15.4% (inactive)
CCCCC(=O)NC1=NC(=O)C(C)(C)S1 | -8% (inactive)
CC(=O)Nc1ccc(S(=O)(=O)NC2=C(N3CCN(c4ccc(F)cc4)CC3)C(=O)c3ccccc3C2=O)cc1 | 30.5% (inactive)
Cc1cc(C)nc(Nc2ccc(C(=O)O)cc2)n1 | 1.7% (inactive)
Cc1ccc(S(=O)(=O)NC2=C(N3CCN(Cc4ccccc4)CC3)C(=O)c3ccccc3C2=O)cc1 | 12.6% (inactive)
CCOC(=O)COc1ccc(S(=O)(=O)N2CCc3ccccc3C2)cc1 | 0.4% (inactive)
CC1CCCN(c2oc(-c3cccc4ccccc34)nc2C#N)C1 (centres undefined) | 6.4% (inactive)
Cc1ccc(NC(=O)c2nc[nH]c2C(=O)Nc2ccc(C)cc2)cc1 | 4% (inactive)
CC(C)C1Nc2ccc(S(N)(=O)=O)cc2C2C=CCC21 (centres undefined) | 25.6% (inactive)
O=C(CNC(=O)c1ccco1)NCC(=O)OCc1ccccc1Br | -3.7% (inactive)
CC(SCCc1ccccn1)C(=O)O (centres undefined) | -2% (inactive)
CCS(=O)(=O)/N=C(\N)c1ccccc1 | 2.5% (inactive)
Cc1ccc2c(Cl)cc(Cl)c(OCC(=O)NCc3ccco3)c2n1 | 56.5% (active)

SMILES | displacement
COc1ccc(OCC(=O)N/N=C/c2ccc(O[C@@H]3O[C@H](CO)[C@@H](O)[C@H](O)[C@H]3O)cc2)cc1 | -3.2% (inactive)
O=CNCCCc1nc2ccccc2n1Cc1cccc2ccccc12 | 1.8% (inactive)
Cc1ccc(S(=O)(=O)NCC(=O)OC(C)C(=O)Nc2ncc(Cl)cc2Cl)cc1 (centres undefined) | -1.5% (inactive)
CCN1CCc2c(sc3c2c(NCc2ccco2)nc2nnnn23)C1 | 114% (inactive)
O=C(CCC1CCCC1)N1CCN(S(=O)(=O)Cc2ccccc2)CC1 | -7.6% (inactive)
CC(C)c1nnc(NC(=O)CCN2C(=O)c3ccccc3C2=O)s1 | -5.9% (inactive)
CCOC(=O)C1C(C#N)=C(N)OC(C)=C1c1ccncc1 (centres undefined) | 11.4% (inactive)
Oc1ccc(-c2cn3c(n2)SCC3)cc1 | -4.3% (inactive)
CCn1nc(C)c(NC(=O)CCSc2nc(-c3ccco3)cc(C(F)(F)F)n2)c1C | -7% (inactive)
O=C(CN1C(=O)C2CC=CCC2C1=O)Nc1nc2ccccc2[nH]1 (centres undefined) | 7.6% (inactive)
COc1ccccc1N1CCN(C(=O)c2ccc(Br)s2)CC1 | -4.4% (inactive)
COc1c(/C=N/Nc2ccc([N+](=O)[O-])cc2[N+](=O)[O-])c(C)nn1-c1ccccc1 | -2.4% (inactive)
Cc1ccc(NC(=O)CCc2ccc(S(=O)(=O)N3CCOCC3)cc2)c(C)c1 | 13.6% (inactive)
CC1CCCN(C(=O)c2ccc3c(c2NCCO)C(=O)c2ccccc2C3=O)C1 (centres undefined) | 37% (inactive)
COC(=O)CCc1c(C)[nH]c(C(=O)OCc2ccccc2)c1C | -0.4% (inactive)
Cc1nnc(NC(=O)COc2ccccc2)s1 | -16.7% (inactive)
Cc1ccc(-n2c(SCC(=O)N3CCCC3)nc3c(c2=O)SCC3)cc1 | 1% (inactive)
O=C(CN1C(=O)NC2(CCc3ccccc32)C1=O)c1ccc2c(c1)OCCO2 (centres undefined) | -13.7% (inactive)
CCOC(=O)c1cc2c(=O)n3cccc(C)c3nc2n(Cc2ccccc2Cl)c1=N | -0.7% (inactive)
CC1CC(C)CN(C(=O)c2cc3c(s2)CCC3)C1 (centres undefined) | 0.4% (inactive)
O=c1[nH]c(NC2CCCCC2)nnc1Cc1ccccc1 | -7% (inactive)
COc1ccc(C(=O)N2CCOCC2)cc1Br | -9.8% (inactive)
COc1ccc(CNC(=O)COC(=O)c2cc(-c3ccco3)nc3ccccc23)cc1 | 42.9% (inactive)
COc1ccc(-c2noc(CSc3nnc(Cc4ccccc4)n3-c3cccc(C)c3)n2)cc1OC | -7.5% (inactive)
CCCCn1c(CCC(=O)O)ccc1-c1cccs1 | 4.3% (inactive)

SMILES | displacement
CC(=O)Nc1ccc(NC(=O)C(C)n2nc([N+](=O)[O-])c(Br)c2C)cc1 (centres undefined) | -5.9% (inactive)
CCC(=O)Nc1cccc(Br)c1 | -1.7% (inactive)
O=C(NCCO)c1ccc2nc(-c3ccco3)c(-c3ccco3)nc2c1 | 26.6% (inactive)
Cc1nnc(NC(=O)NC(C)N2C(=O)C3C4C=CC(C4)C3C2=O)s1 (centres undefined) | -30.5% (inactive)
Cc1cc(=O)oc2cc(OCC(=O)N3CCc4ccccc4C3)ccc12 | -2.9% (inactive)
Cc1cccc(-n2nnc(C(=O)NCc3ccc4c(c3)OCO4)c2N)c1 | -4.7% (inactive)
O=C(CSc1ncccc1-c1nc2ccccc2[nH]1)N1CCN(c2ccccc2F)CC1 | -0.6% (inactive)
Nc1nonc1OCCc1ccccc1 | 2.7% (inactive)
O=c1c(-c2ccccc2)coc2c(CN3CCCC3)c(O)ccc12 | 0.4% (inactive)
O=C(O)c1cc(-c2ccc(/C=N/Nc3ccc(Cl)cc3)o2)ccc1Cl | -20.9% (inactive)
Cc1cccc(OCCCC(=O)O)c1 | -8.7% (inactive)
CN(C)S(=O)(=O)N(Cc1ccc(Br)cc1)c1ccccc1 | 0% (inactive)
O=C(NCN1CCN(c2ccccc2F)CC1)c1cccnc1 | -3.4% (inactive)
COCCNC(=O)CCCn1c(=O)c2ccccc2n(CC(=O)NCCC2=CCCCC2)c1=O | -8.5% (inactive)
O=C(COC(=O)c1ccco1)NCc1ccco1 | 3.5% (inactive)
C/C(N)=C(/C#N)C(=O)CSc1nnc(Nc2cccc(C)c2C)s1 | -1.5% (inactive)
Clc1ccc(-c2nc3ccccc3n2OCc2ccccc2)cc1 | -9% (inactive)
CCCC(=O)Nc1ccc2oc(-c3ccc(OC)c(Br)c3)nc2c1 | -48.6% (inactive)
c1ccc2cc(CN3CCOCC3)ccc2c1 | -1.4% (inactive)
Cn1c(=O)c2nnn(/N=C(\c3ccccc3)C3CC3)c2n(C)c1=O | 0.7% (inactive)
COc1ccc(C2Nc3ccccc3C(=O)N2c2ccc(C)cc2)cc1Cn1nc(C)c([N+](=O)[O-])c1C (centres undefined) | 8.3% (inactive)
CCOc1ccccc1N1CCN(C(=O)c2cc3c(s2)CCC3)CC1 | 0.5% (inactive)
CCCCOC(=O)Cn1c(=O)n(CC(=O)OCCCC)c2ccccc21 | 3.3% (inactive)
CCn1c(SC)nc2c(c1=O)SC(C)C2 (centres undefined) | -13.3% (inactive)
